# A selection: hits, their analogues and other compounds. The true share with any hit is near 16%.
# uPA generation – qHTS for Inhibitors of Cell Surface uPA Generation; cell surface uPA generation assay, qHTS; Potency, µM (doses to about 38.3 µM), inactives show at the top dose activity change, negative = inhibition, actives largely listed as inhibitors; hit rate 0.31% among 330,000; AID 540303, 2011; active = well fitted inhibition curve with a large enough effect; inconclusive = small, poorly fitted or top-dose-only effect; inactive = no such curve, though single readings can be large or run the other way; tested in mouse RAW 264.7 cells; also: potency is read from the fitted curve at half-maximal effect; % is scaled to controls: 0 for no effect and ±100 for the full control effect; nearly all actives have a fitted effect of over 55% in size
# TDP1 cell noCPT – qHTS for Inhibitors of human tyrosyl-DNA phosphodiesterase 1 (TDP1): qHTS in cells in absence of CPT. hit rate 15% among 420,000. DT40 Tdp1-/- hTDP1 cells, no CPT, ATP luminescence, 48 h. Potency, µM (series often up to 46.2 µM), without a hit: at the highest dose activity change, negative = growth inhibition, actives largely listed as inhibitors; also: potency is read from the fitted curve at half-maximal effect; % is scaled to controls: 0 for no effect and ±100 for the full control effect; nearly all actives have a fitted effect of over 55% in size
#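 Stably hTDP1-transfected Tdp1-null chicken DT40 cells were treated with library compounds minus camptothecin and grown for at least 48 hr at 37 °C, after which cellular ATP was quantified by luminescence.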
# TDP1 cell CPT – qHTS for Inhibitors of human tyrosyl-DNA phosphodiesterase 1 (TDP1): qHTS in cells in presence of CPT; chicken DT40 Tdp1-/-;hTDP1 cells + 20 nM CPT, ATP luminescence, 48 h; Potency, µM (titrated, usually from 46.2 µM), without a hit: at the top dose activity change, negative = growth inhibition, usual class: inhibitors; hit rate 12% among 420,000; AID 686979, 2013; also: potency is read from the fitted curve at half-maximal effect; % is scaled to controls: 0 for no effect and ±100 for the full control effect; nearly all actives have a fitted effect of over 55% in size
#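 Chicken DT40 Tdp1-/- cells complemented with human TDP1, 400 cells/well, exposed to compounds plus 20 nM camptothecin for at least 48 h at 37 C; viability read as ATP content by CellTiter-Glo luminescence.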
# miR-21 act – qHTS Assay for Modulators of miRNAs and/orActivators of miR-21 | 340,000 tested, under 10 active | AID 2288, 2010 | Potency, µM (highest dose often 38.3 µM), for inactives: at the top dose activity change, positive = activation, usual class: activators | HeLa miR-21 FLuc reporter, luciferase, 48 h;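 also: % of control where 0% means no effect; miR-21 action dims this reporter so a rising signal means less miR-21 action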
#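 Using DMEM plus 10% FBS, HeLa miR-21-FLuc cells are incubated with test compounds (final up to about 40uM) for 48 hours; firefly luciferase signal is then imaged following reagent-mediated lysis.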
# TDP1 inh – qHTS Assay for Inhibitors of Tyrosyl-DNA Phosphodiesterase (TDP1); Tyrosyl-DNA phosphodiesterase 1 (Homo sapiens), Q9NUW8; AID 485290, 2010; hit rate 0.28% among 350,000; Potency, µM (series often up to 130 µM), for inactives: top-dose activity change, negative = inhibition, most hits filed as inhibitors; recombinant TDP1, AlphaScreen DNA substrate cleavage; also: potency is read from the fitted curve at half-maximal effect; % is scaled to controls: 0 for no effect and ±100 for the full control effect; nearly all actives have a fitted effect of over 40% in size
# Target sequence (Q9NUW8 whole entry, looked up): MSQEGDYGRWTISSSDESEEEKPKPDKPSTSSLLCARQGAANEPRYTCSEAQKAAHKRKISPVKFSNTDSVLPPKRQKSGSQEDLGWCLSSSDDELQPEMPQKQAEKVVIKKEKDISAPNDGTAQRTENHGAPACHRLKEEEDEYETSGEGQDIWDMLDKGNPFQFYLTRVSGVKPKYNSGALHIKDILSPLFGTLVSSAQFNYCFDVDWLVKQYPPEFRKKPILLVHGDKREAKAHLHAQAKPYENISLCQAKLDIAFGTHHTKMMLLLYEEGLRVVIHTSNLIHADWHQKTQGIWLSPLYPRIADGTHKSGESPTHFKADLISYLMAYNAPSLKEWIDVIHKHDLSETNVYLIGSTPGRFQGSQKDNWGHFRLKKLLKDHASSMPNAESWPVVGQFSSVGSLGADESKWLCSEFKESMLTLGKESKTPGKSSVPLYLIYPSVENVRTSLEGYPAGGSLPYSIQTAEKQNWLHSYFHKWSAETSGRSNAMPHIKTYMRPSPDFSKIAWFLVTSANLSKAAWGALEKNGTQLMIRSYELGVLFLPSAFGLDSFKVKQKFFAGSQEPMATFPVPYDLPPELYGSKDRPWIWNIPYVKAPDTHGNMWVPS
#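 Steps: enzyme plus compound, 15 min RT; add biotin/phosphotyrosine-FITC oligonucleotide (15 nM final), react 5 min; add donor/acceptor beads (10 ug/ml final), 10 min; read AlphaScreen. Tdp1 at 1 nM final.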
# * = called active by the depositor; u = inconclusive; x = not tested or not shown; [ ] = another dose, or the depositor's remark. Unless noted, calls follow the shape of the dose curve; as a rule, active = well fitted curve in the direction sought with a large enough effect; inconclusive = small, poorly fitted or top-dose-only effect, or another doubt; inactive = no such curve, though single readings can be large; an effect the other way counts as inactive or inconclusive.
SMILES,uPA generation,TDP1 cell noCPT,TDP1 cell CPT,miR-21 act,TDP1 inh
C#C[C@]1(O)CC[C@@H]2[C@H]3CCC4=CCCC[C@@H]4[C@@H]3CC[C@@]21C,x,x,x,x,4.3%[56.1 µM]
COc1cccc(CN(C)C(=O)CCC(=O)c2cc(Br)ccc2OC)c1,-1.3%,u,u,x,-5.4%
CCN1C(=O)[C@H]2[C@@H](c3ccc(C)cc3)N3C(=O)N(c4ccccc4)C(=O)[C@@]3(Cc3ccc(Cl)cc3)[C@H]2C1=O,6.2%,u,u,5.0%,x
Cc1ccc(CN2C(=O)CC(c3ccc(Cl)cc3)c3c(C)nn(-c4nc(C)cc(C)n4)c32)cc1 (centres undefined),x,20.6µM*,u,0.1%,1.6%
CCCCCCCCN1C(=O)[C@H](CC(=O)N2CCC(c3ccccc3)CC2)C[C@@]2(C(=O)OC)CCCCC=C12,x,18.4µM*,u,x,x
CCOc1ccc(CCNC(=O)CCCc2cc(-c3ccc(OCC)cc3)on2)cc1,x,-20.6%,-3.1%,15.5%,6.4%
CC(C)(C)[C@H]1COC(=O)[C@@H](Cc2ccc(F)cc2)CC/C=C/C[C@@H](CC(=O)N[C@@H](CO)Cc2ccccc2)C(=O)N1,-14.2%,16.4µM*,-108.9%,x,-0.1%
CN(C)c1ccc(C(=O)c2ccc(O)cc2O)cc1,-0.6%,u,u,-42.1%,6.6%
CCOc1ccc(N(CC(=O)N2CCCC2)S(=O)(=O)c2c(C)noc2C)cc1,-6.3%,-3.6%,3.6%,-1.1%,3.9%
COc1ccc(CCNc2ncnc3c2c(-c2ccccc2)cn3-c2cccc(Cl)c2)cc1OC,x,9.2µM*,7.31µM*,22.8%,0.0%
CC(=O)c1cccc(NC(=O)Cn2nc(C)n3cccc3c2=O)c1,x,16.4µM*,-10.7%,-8.2%,2.9%
COc1ccccc1/C=C/c1nc2ccccc2n1C(C)C,x,20.6µM*,18.4µM*,-20.6%,x
CCOC(=O)c1c(NC(=O)Cn2c(C)nc3ccccc32)sc2c1CCC2,1.4%,11.6µM*,20.6µM*,-2.8%,6.2%
CCNc1ccc(C(=O)OCC(=O)N(Cc2ccccc2)C(C)(C)C)cc1[N+](=O)[O-],1.0%,u,14.6µM*,-5.8%,3.2%
Cc1onc(-c2ccccc2Cl)c1C(=O)Nc1cccc(S(=O)(=O)N2CCOCC2)c1,17.4%,u,-20.1%,x,-0.2%
Cc1csc(=O)n1CCC(=O)OCC(=O)NNC(=O)c1ccccc1,1.6%,-3.8%,2.6%,x,-0.3%
Cc1ccccc1COc1cccn2c(N(C)C(=O)CCC3CCCC3)c(C)nc12,x,23.1µM*,u,x,x
C#CCNC(=O)C1CCN(c2ccc(S(=O)(=O)N3CCOCC3)cc2Cl)CC1,-9.7%,u,-15.0%,1.9%,3.6%
C[C@H]1CN=C(Nc2ccccc2)N1CC1CCC1,2.6%,1.4%,-0.9%,1.9%,x
CCc1c(C)nc2c(-c3ccccc3)c[nH]n2c1=O,-4.9%,u,u,18.4%,4.2%
O=C1CC(/C=C/c2ccncc2)=Nc2ccccc2N1,-15.3%,5.8µM*,5.8µM*,13.9%,5.8%
Cc1ccc(N(CC(=O)NC(C)c2ccccc2)S(=O)(=O)c2c(C)noc2C)cc1 (centres undefined),-8.9%,16.4µM*,u,-0.7%,12.3%
Cc1ccccc1Nc1nc(N)c(C(=O)c2ccccc2Cl)s1,x,u,u,27.0%,10.5%
Cc1cc(NC(=O)c2ccc3c(c2)OCCO3)ccc1NC(=O)c1cc2ccccc2o1,u,4.61µM*,5.8µM*,27.3%,1.2%
CCc1ccc2oc(C(=O)NCc3ccncc3)c(C)c2c1,-10.0%,14.6µM*,18.4µM*,-23.2%,-2.2%
Cc1ccn2c(Nc3ccccc3C)c(-c3ccccn3)nc2c1,-18.5%,2.91µM*,16.4µM*,26.6%,12.3%
CCN1C(=O)[C@H]2[C@@H](c3ccc(C)cc3)N3C(=O)N(c4ccc(C)cc4)C(=O)[C@@]3(Cc3ccc(Cl)cc3)[C@H]2C1=O,12.2%,20.6µM*,18.4µM*,-4.8%,x

# Screening results: PubChem, National Center for Advancing Translational Sciences (NCATS)
